Screens (PubChem BioAssay)
A selection: hits, their analogues and other compounds. The true share with any hit is near 8.8%.
HPGD inh: blocks human HPGD enzyme activity. P15428. purified HPGD, NADH fluorescence kinetic, PGE2 substrate. Potency, µM, inactives show at the highest dose activity change, negative = inhibition, most hits filed as inhibitors. actives 4.3% (n = 150,000). AID 894; active means well fitted inhibition curve with a large enough effect, not every such curve was filed as active; inconclusive means small, poorly fitted or top-dose-only effect, or another doubt; inactive means no such curve, though single readings can be large or run the other way; further: on the % scale 0 is the no-effect control and ±100 the full control effect
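20 nM HPGD preincubated 15 min at room temperature with compound in 50 mM Tris-HCl pH 8, 0.01% Tween 20. Started with 1 mM NAD+ and 30 uM prostaglandin E2; NADH fluorescence (360/450 nm) read 5 times over 30-s intervals, last minus first.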
Lamin A splicing: LMNA splicing modulation | HeLa LMNA splicing GFP/RFP minigene ratio, 48 h | actives 0.01% (n = 200,000) | Potency, µM (series often up to 46.1 µM), inactives show at the top dose ratio change, negative = inhibition, most hits filed as inhibitors; active means well fitted inhibition curve with a large enough effect in the signal ratio, with a control signal flat, not every such curve was filed as active; inconclusive means small, poorly fitted or top-dose-only effect, or effect the other way, or a change in a side signal; the % refers to the signal ratio; further: on the % scale 0 is the no-effect control and ±100 the full control effect
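S3 HeLa stable clones carrying a lamin A-EGFP splicing minigene plus DsRed2 were seeded at 600 cells/well in Opti-MEM with 2% FBS, pin-dosed and incubated 48 h at 37°C. Acumen cytometry (488 nm) gave the GFP/RFP total-intensity ratio.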
HTT aggregate: reduces HttQ103-GFP aggregates in PC12 cells | AID 1688 | actives 1.1% (n = 220,000) | Potency, µM (titrated, usually from 46.1 µM), for the others: top-dose activity change, negative = inhibition, hits mostly inhibitors | PC12 HttQ103-GFP aggregates, Acumen cytometry, 40 h; further: on the % scale 0 is the no-effect control and ±100 the full control effect; nearly all actives have a fitted effect of over 60% in size
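Steps: seed 1500 PC12 HTTQ103-GFP cells/well; add tebufenozide, 100 nM final; add compound titration; add ATPLite reagent; quantify GFP aggregates by laser scanning cytometry.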
HTT ATP protect: cytoprotection in Huntington HTT-Q103 PC12 cell model | Potency, µM (doses to about 56.4 µM), for the others: cytoprotection (ATP increase), actives largely listed as activators | PC12 HTT-Q103 induced, cytoprotection, ATP luminescence, 40 h | actives 0.14% (n = 230,000); further: % of control where 0% means no effect; nearly all actives have a fitted effect of over 45% in size
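Rat PC12, Q103 Htt exon1-GFP fusion, ecdysone promoter; tebufenozide inducer 100 nM final; compound titration; qHTS, 1500 cells/well; ATPlite luminescent read.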
ALDH1A1 block: inhibitors of human aldehyde dehydrogenase 1A1. P00352. Purified ALDH1A1, NADH fluorescence, propionaldehyde substrate. Potency, µM (doses to about 75.3 µM), inactives show top-dose activity, negative = inhibition, hits mostly inhibitors. actives 7.3% (n = 220,000); active means well fitted inhibition curve with a large enough effect, not every such curve was filed as active; inconclusive means small, poorly fitted or top-dose-only effect, or another doubt; inactive means no such curve, though single readings can be large or run the other way;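 further: plate controls were no enzyme wells and a reference inhibitor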
Target sequence (P00352 whole entry, looked up): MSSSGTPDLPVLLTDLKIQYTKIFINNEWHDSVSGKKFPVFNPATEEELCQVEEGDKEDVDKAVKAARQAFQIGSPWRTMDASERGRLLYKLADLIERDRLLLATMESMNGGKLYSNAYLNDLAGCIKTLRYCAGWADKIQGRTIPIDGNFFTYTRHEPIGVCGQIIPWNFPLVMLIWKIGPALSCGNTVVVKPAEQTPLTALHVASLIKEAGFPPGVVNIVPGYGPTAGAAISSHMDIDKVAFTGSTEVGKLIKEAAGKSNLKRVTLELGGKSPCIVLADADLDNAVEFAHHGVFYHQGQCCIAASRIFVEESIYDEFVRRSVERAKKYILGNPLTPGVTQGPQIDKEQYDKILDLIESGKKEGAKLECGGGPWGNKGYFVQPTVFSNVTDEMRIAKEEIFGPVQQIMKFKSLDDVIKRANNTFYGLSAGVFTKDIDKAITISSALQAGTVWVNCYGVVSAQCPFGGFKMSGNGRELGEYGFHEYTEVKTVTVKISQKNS
* hit, by the source's call; ? = inconclusive; . = no result shown; [ ] = dose if it differs, or a comment. Unless noted, the call rests on the fitted dose curve; in most records, active means well fitted curve in the direction sought with a large enough effect; inconclusive means small, poorly fitted or top-dose-only effect, or another doubt; inactive means no such curve, though single readings can be large; an effect the other way counts as inactive or inconclusive. Potency means the concentration at half of the fitted maximal effect.

SMILES	HPGD inh	Lamin A splicing	HTT aggregate	HTT ATP protect	ALDH1A1 block
O=C(OC1CCOC1=O)c1cccc(S(=O)(=O)N2CCc3ccccc3C2)c1 (configuration not stated)	.	3%[46 µM]	-11%	-29%	13µM*
COc1ccc(NC(=S)NNC(=S)Nc2cccc(C(F)(F)F)c2)cc1	.	.	-4%[9.22 µM]	-1%[10 µM]	0.45µM*
Cc1cccc(N2CCN(C(=O)c3cn4ccccc4n3)CC2C)c1 (configuration not stated)	.	.	-5%	-40%	5%
NNC(=O)/C=C/c1ccc(Cl)cc1Cl	.	-17%[46 µM]	-21%	-97%	13µM*
CC(C)Cn1[nH]c2c3c(ccc2c1=O)C(=O)c1ccccc1C3=O	2µM*	-10%	22µM*	-70%	?
COCC(=O)N1CCCC(CNS(=O)(=O)c2ccc(OC)cc2)C1 (configuration not stated)	.	-1%[46 µM]	25%[9.22 µM]	25%[10 µM]	-8%
CCOC(=O)c1sc(=S)n(CC)c1NC(=O)c1ccccc1	.	.	-20%[9.22 µM]	-9%[10 µM]	.
COC(=O)c1ccccc1NC(=O)CNc1cc(OC)c(OC)cc1C	-15%	?	2%	8%[10 µM]	10µM*
CCn1c2ccc(F)cc2c2nnc(NN)nc21	-11%	-12%	-13%	10%[10 µM]	7.1µM*
CC(=O)Oc1ccc(N2C(=O)C3C4C=CC(CO)(O4)C3C2=O)cc1 (configuration not stated)	22µM*	8%	?	-22%	0.71µM*
CNc1ccc(/C=C/C(=O)c2ccc(C)cc2)cc1[N+](=O)[O-]	-17%	?	-12%	-1%[10 µM]	17%
CCCN1C(=O)/C(=C/c2ccc(C)o2)SC1=Nc1ccc(OC)cc1	25µM*	?	16%	-3%	3.5µM*
CCc1ccccc1NC(=O)Cn1c(=O)n(Cc2ccccc2)c(=O)c2c(C)c(C(=O)N(C)C)sc21	.	26%[46 µM]	.	.	.
CC(=O)OCC1(C)CN(c2ccccc2)NC1=O (configuration not stated)	.	.	-1%	-32%	10µM*
COc1ccc(C)cc1NC(=O)CNc1ccc(C(C)=O)cc1	-14%	-10%	-10%	7%[10 µM]	?
CC1=C(c2ccc(F)cc2)S(=O)(=O)N=C1N1CCC(C(=O)NCCc2ccco2)CC1	.	0%[46 µM]	.	.	.
CCCCN1C(=O)/C(=c2\sc3nc(=O)c(-c4ccccc4)nn3c2=O)c2ccccc21	25µM*	4%	-16%	-14%	4.5µM*
COc1cccc(OC)c1C(=O)NC(=S)Nc1ccc2c(c1)OCCO2	.	.	21%	-55%	-2%
COCCn1c(=O)c(-c2ccc(F)cc2)nc2cnc(OC)nc21	.	0%	.	-89%	?
O=C(OCc1cc(=O)n2c3c(sc2n1)CCCC3)c1cccc(NC(=O)c2ccccc2F)c1	.	-7%[46 µM]	.	.	.
O=C(c1ccccc1F)N1c2nc(-c3ccco3)nn2C2(CCCCC2)[C@@H]2CCCC[C@@H]21	.	1%[46 µM]	.	.	.
O=C(CN1N=C(c2ccccc2)CCC1=O)NCc1ccc(F)cc1Cl	.	-11%[46 µM]	.	.	.
Cc1ccsc1/C=N/n1c(C2CCCCC2)n[nH]c1=S	13µM*	-4%	6%	-7%[10 µM]	?
c1ccc(CCc2nn3c(Cn4nnc5ccccc54)nnc3s2)cc1	10µM*	18%	-22%	17%[10 µM]	3.5µM*
COCCNC(=O)C1(C)Oc2ccccc2NC1=O (configuration not stated)	0%	0%	1%	9%	7%
SMILES	HPGD inh	Lamin A splicing	HTT aggregate	HTT ATP protect	ALDH1A1 block
Cc1cc(C(=O)CSc2nc3ccc(Cl)cc3[nH]2)c(C)n1CC1CCCO1 (configuration not stated)	-11%	-19%	3.2µM*	-130%	-5%
Cc1cc(C)c(NC(=O)CSc2nc3ccc(NC(=O)CSc4nnnn4-c4ccccc4)cc3s2)c(C)c1	-18%	2%	10µM*	.	?
CCCCc1nc2c(c3c1CC(C)OC3)CN(CCC(C)C)CC2 (configuration not stated)	.	.	.	1%[10 µM]	-1%[13.5 µM]
O=c1c(CN2CCN(Cc3ccccc3)CC2)coc2ccc(Cl)cc12	-8%	6%	7%	-11%[10 µM]	8.9µM*
O=C(COc1ccccc1[N+](=O)[O-])N(Cc1ccco1)c1ccccn1	.	-1%[46 µM]	.	.	.
O=C(NCCC1=CCCCC1)C1CCC(CNS(=O)(=O)c2ccccc2)CC1 (configuration not stated)	-13%	9%	10%	.	0.56µM*
CC(CS(=O)(=O)c1cccc2cccnc12)N1CCCCC1 (configuration not stated)	.	-11%	17%	-12%	20µM*
CC1(C)CC(=O)C2=C(C1)N(Cc1ccco1)C(=O)C2(NC(=O)C1CCCCC1)C(F)(F)F (configuration not stated)	0%	14%	5.6µM*	-4%	-2%
C=CCOC(=O)C(=O)/C=C/c1ccc2c(c1)Cc1ccccc1-2	.	.	22%[9.22 µM]	27%[10 µM]	1%
Cc1ccc(C2NC(=S)NC3=C2C(=O)CCC3)cc1 (configuration not stated)	.	1%[46 µM]	0%	-17%	?
Cc1cc(C)c2nc(SCC(=O)NCC3CCCO3)c(C#N)cc2c1 (configuration not stated)	.	.	2%[9.22 µM]	10%[10 µM]	-77%
Cc1cc(C(=O)COC(=O)CC2Sc3ccccc3NC2=O)c(C)n1-c1ccccc1 (configuration not stated)	-2%	6%	-20%	16%[10 µM]	?
CC(=O)Nc1nonc1-n1nnc(C(=O)NCc2ccccc2)c1C	?	14%	6%	0%[1.9 µM]	11µM*
CCN(Cc1ccccc1)C(c1cc2cc(C)ccc2[nH]c1=O)c1nnnn1CCOC (configuration not stated)	-10%	9%	5%	-3%	?
COc1ccc(N=C2S/C(=C\c3ccc(OCC(=O)O)cc3)C(=O)N2CCc2c[nH]c3ccccc23)cc1	.	.	26%[9.22 µM]	7%	?
CCCOC(=O)c1c(NC(=O)C2C3C=CC(C3)C2C(=O)O)sc2c1CCC(C)C2 (configuration not stated)	.	.	-5%[9.22 µM]	-23%[10 µM]	10µM*
O=C(O)C1CC=CCC1C(=O)Nc1cccc(Cl)c1 (configuration not stated)	-29%	4%	27%[9.22 µM]	-7%	18µM*
CCCN1C(=O)C2(SC(NC(C)=O)=NN2C(C)=O)c2cc(C)ccc21 (configuration not stated)	.	?	.	.	-2%
CCn1c(=O)cc(OCC(=O)N2CCCC2)c2ccccc21	-12%	-11%	17%	1%	-13%
COc1ccc(C(=O)NC(=S)NCc2ccc(-c3nc4ccccc4o3)cc2)cc1OC	-21%	15%	36%	-13%	5µM*
CCc1ccc(-n2nc(C)c3c(C(=O)Nc4cc(C)c(Cl)cc4OC)cc(C)nc32)cc1	.	6%[46 µM]	.	.	.
Cc1nc2ccc(NC(=S)NCc3ccccc3)cc2nc1C	.	.	-4%	0%[10 µM]	-4%
O=C(O)C=Cc1ccc(Cn2ccnc2)cc1	-11%	.	.	-21%	-37%
CC1CCc2c(cc(-c3ccccc3)n2-c2ccc(C(=O)NC(C)C)cc2)C1 (configuration not stated)	.	4%[46 µM]	.	.	.
O=C(c1ccc(F)cc1)N1CCCCC(Sc2nnc3ccccn23)C1=O (configuration not stated)	-10%	9%	12%	5%[10 µM]	0%
